Data reported in PubChem BioAssay (NCI).
About 79,000 compounds went through this panel and 15% of them were active in at least one assay; those are over-represented in the sample as a whole. No stated cut-off is given here; in the data, active means growth inhibition above about 70%; inactive means the rest. Where a SMILES comes first, the peptide text is derived from it. Bridges are numbered along the chain shown (N, C = ends). [ ]: non-standard residue; d: D form. The star is where a group is joined. Cbz = O=C(OCc1ccccc1)*; Aib = CC(C)(N)C(=O)O; OBn = c1ccc(CO*)cc1; βAla = NCCC(=O)O

Experiments:
[1] = NCI Yeast Anticancer Drug Screen. Data for the rad50 strain (AID 155);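 further: 0% = growth of vehicle-only cultures of the same strain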; details: S. cerevisiae rad50 strain growth inhibition; at 50.0 µM; hits give high values
Procedure, shortened: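 Inhibition values express reduced yeast growth in compound-treated cultures relative to vehicle-treated controls.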

[2] = NCI Yeast Anticancer Drug Screen. Data for the mec2-1 strain (AID 157); details: S. cerevisiae mec2-1 strain, at 50.0 µM, hits give high values
Procedure, shortened: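 Test agents were screened against the mec2-1 yeast strain, with defined DNA repair or cell cycle alteration. Growth was scored as inhibition against vehicle-only controls.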

[3] = NCI Yeast Anticancer Drug Screen. Data for the sgs1 mgt1 strain (AID 161);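 further: 0% = growth of cultures given vehicle only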; details: S. cerevisiae sgs1 mgt1 strain, at 50.0 µM, hits give high values
Procedure, shortened: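 Test agents were incubated with a DNA-repair-mutant yeast strain. Growth was then read and compared against vehicle-treated controls.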

[4] = NCI Yeast Anticancer Drug Screen. Data for the cln2 rad14 strain (AID 165);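 further: 0% = growth equal to vehicle treated cultures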; details: S. cerevisiae cln2 rad14 strain, at 50.0 µM, hits give high values
Procedure, shortened: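 Growth of compound-exposed yeast (cln2 rad14 genotype) measured and expressed as inhibition relative to vehicle.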

[5] = NCI Yeast Anticancer Drug Screen. Data for the bub3 strain (AID 167); details: S. cerevisiae bub3 mutant strain, at 50.0 µM, hits give high values
Procedure, shortened: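 Steps: expose the mutant yeast strain to compound; grow alongside vehicle-treated cultures; measure growth; express inhibition against the vehicle cultures.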

[6] = NCI Yeast Anticancer Drug Screen. Data for the mlh1 rad18 strain (AID 175); details: S. cerevisiae mlh1 rad18 strain growth inhibition; at 50.0 µM; hits give high values
Procedure, shortened: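 In this whole-cell yeast screen, a strain with altered DNA damage repair is challenged with compound, and its growth is measured against matched vehicle-treated controls.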

Measured: growth inhibition

C=CCN1C(=O)CS/C1=N\NC(=O)c1c(C)nc2sccn12
inactive: [1] -16.3% | [2] -4.15% | [3] -8.95% | [4] -7.4% | [5] -22.8% | [6] -28.4%

C=CC1C(OC2OC(CO)C(O)C(O)C2O)OC=C(C(=O)OC)C1CC=O (stereo unspecified)
inactive: [1] 32.9% | [2] 11.9% | [3] 4.15% | [4] 13.4% | [5] 18.3% | [6] 32.7%

Cc1ccc(O)c2occ(C)c12
inactive: [1] 17.7% | [2] 12.1% | [3] 10.5% | [4] 36.9% | [5] -2.8% | [6] 39.5%

CC1CCC(O)C(C(O)CC2CC(=O)NC(=O)C2)C1 (stereo unspecified)
inactive: [1] 23.3% | [2] -3.3% | [3] 5.4% | [4] -21.7% | [5] 4% | [6] 3.45%

CCCCCCCCCCCCC(Br)C(=O)OCC (stereo unspecified)
inactive: [1] 7.55% | [2] -7.6% | [3] 16.1% | [4] -5.2% | [5] -6.6% | [6] 3.95%

Cc1cc[n+](CCc2c[nH]c3ccccc23)cc1C
inactive: [1] 30.5% | [2] -0.3% | [3] 11.9% | [4] 20.4% | [5] -1.65% | [6] 10.8%

COc1cc(/C=C(\C#N)C(=O)c2ccccc2)ccc1O
inactive: [1] -13.8% | [2] -18.1% | [3] -11.9% | [4] 5.4% | [5] -27.5% | [6] 3.05%

CCOC(=O)C(C)Sc1ncnc2nc[nH]c12 (stereo unspecified)
inactive: [1] -12.8% | [2] 4.4% | [3] -3.15% | [4] 20.9% | [5] 18% | [6] -0.9%

CN1C(=O)c2c(ccc3c2OCO3)C2C(O)Cc3cc4c(cc3C21)OCO4 (stereo unspecified)
inactive: [1] 6.85% | [2] 9.9% | [3] 21.8% | [4] 27.9% | [5] 7.15% | [6] -51%

CN(C)Cc1cccc(C(F)(F)F)c1C(O)c1ccccc1 (stereo unspecified)
inactive: [1] 7.75% | [2] -10.2% | [3] -5.3% | [4] 3.9% | [5] 7.7% | [6] -14.7%

Cc1nc2c(cc1C#N)C(Nc1ccc(Cl)cc1)Oc1ccc([N+](=O)[O-])cc1-2 (stereo unspecified)
inactive: [1] -4.6% | [2] -12.3% | [3] 0.5% | [4] -32.2% | [5] -36.5% | [6] -7.5%

CCCCCCCCCCCCCCCCCCNC(=O)N1CCC(C)CC1
inactive: [1] -7.9% | [2] -4.8% | [3] 21.2% | [4] -13.7% | [5] 4.95% | [6] -24.6%

CCC(=O)C12CCCC1=NC(=N)N=C2C1=NC(=N)N=C2CCCC21C(=O)CC (stereo unspecified)
inactive: [1] -10.3% | [2] 12.4% | [3] -14.2% | [4] 2.75% | [5] -1.7% | [6] 5.2%

CCOc1ccc(S(=O)(=O)OCC)cc1
inactive: [1] -15.6% | [2] -14% | [3] -25.2% | [4] 1.35% | [5] -8.45% | [6] -19.6%

O=[N+]([O-])c1ccc2[nH]nc(OCc3ccccn3)c2c1
inactive: [1] 35% | [2] 33.4% | [3] -23.8% | [4] 28.1% | [5] 7.15% | [6] 20.9%

O=C(Oc1ccco1)c1ccc([N+](=O)[O-])cc1
inactive: [1] 2.55% | [2] 0.6% | [3] -4.7% | [4] -17.2% | [5] 0.1% | [6] -9.8%

COC(=O)c1cc2ccccc2n1C
inactive: [1] -25.7% | [2] -45.6% | [3] -30.9% | [4] 16.1% | [5] -6.95% | [6] -8.15%

COc1ccc([C@H]2CC3C(=O)N(c4ccc(OC)cc4)C(=O)C3c3[nH]c4ccccc4c32)cc1 (stereo partly specified)
inactive: [1] -10.1% | [2] -2.95% | [3] -1.05% | [4] -64.2% | [5] -16.4% | [6] -16.9%

Cc1cc2[nH]c(=O)c(=O)[nH]c2cc1C
inactive: [1] 0.35% | [2] 4.05% | [3] 7.15% | [4] 17.7% | [5] -0.95% | [6] 2.55%

COc1ccc(/C=N/NC(=O)NCCNCCO)cc1
inactive: [1] -16.6% | [2] -31.8% | [3] -32.8% | [4] -13.7% | [5] -39.5% | [6] -17.2%

NC(=O)COc1ccc(Br)cc1Br
inactive: [1] -0.1% | [2] -3.15% | [3] -12.7% | [4] 13.6% | [5] -6.3% | [6] 11.8%

CC1(C)NC(=O)C(NC(=O)C(CC(=O)OCc2ccccc2)NC(=O)OCc2ccccc2)CCCCNC(=O)CCNC1=O (stereo unspecified) (Cbz-D(OBn)K[Aib][βAla]; lactam 2-C; configuration not given here)
inactive: [1] -0.7% | [2] -11.6% | [3] -7.95% | [4] 20.4% | [5] -2.35% | [6] 1.3%

C/C(C=C1C(=O)NC(=S)NC1=O)=C\c1ccccc1
inactive: [1] 13.5% | [2] -2.55% | [3] 8.35% | [4] -4.55% | [5] -8.5% | [6] 14.1%

Clc1cc(Cc2cc(Cl)c(Cl)c3c2OCOC3)c2c(c1Cl)COCO2
inactive: [1] -47.6% | [2] -24.9% | [3] -5% | [4] -22.4% | [5] -10.6% | [6] -18.3%

CCSc1cc2c(cc1O)CC[C@@H]1[C@@H]2CC[C@]2(C)[C@@H](O)CC[C@@H]12
inactive: [1] -6.6% | [2] -18.1% | [3] -6.95% | [4] -7.5% | [5] 22.4% | [6] -27.6%

Cc1ccc(-n2cnc(C(=N)C#N)c2N)cc1
inactive: [1] -15.6% | [2] -31.7% | [3] -10% | [4] -12.1% | [5] 9.55% | [6] -13.1%

CCOC(=O)CCC(C)(C#N)c1ccccc1 (stereo unspecified)
inactive: [1] -2.35% | [2] 0.65% | [3] 2.5% | [4] -9.1% | [5] 5.75% | [6] -0.05%

COC(OC)c1ccccc1CO
inactive: [1] -7.6% | [2] -28.5% | [3] -6.1% | [4] -41.5% | [5] 3.65% | [6] -14.8%

CCOC(=O)C1SC(=Nc2ccc(C)c(C)c2)N=C1C (stereo unspecified)
inactive: [1] -20.2% | [2] -7.4% | [3] -22.4% | [4] 19.7% | [5] 4.85% | [6] 7.15%

NNC(=O)Cc1c[nH]c2ccccc12
inactive: [1] 7.1% | [2] 9.4% | [3] 5.85% | [4] -7.55% | [5] 6% | [6] 2.25%

C=CCN(CC=C)C(=S)NC(=O)c1ccccc1
inactive: [1] 17.8% | [2] 27.8% | [3] 53.2% | [4] 16.9% | [5] 28.3% | [6] 2.25%

O=S(=O)([O-])c1ccc(N=Cc2ccccc2[O-])cc1.O=S(=O)([O-])c1ccc(N=Cc2ccccc2[O-])cc1.[Co+2]
inactive: [1] 16.6% | [2] 2.25% | [3] -15.2% | [4] 23.4% | [5] 9.25% | [6] -9.65%

CCCCCCCCCCc1c2nc(c(CCCCCCCCCC)c3ccc([nH]3)c(CCCCCCCCCC)c3ccc([nH]3)c(CCCCCCCCCC)c3nc1C=C3)C=C2
inactive: [1] -18.1% | [2] -11.9% | [3] -5.95% | [4] 23.4% | [5] 6% | [6] -63.7%

Clc1ccccc1CSc1cnnc(SCc2ccccc2Cl)c1SCc1ccccc1Cl
inactive: [1] -0.1% | [2] 13.3% | [3] 6.4% | [4] 22.9% | [5] 10.7% | [6] 27.6%

COc1ccc(N=Cc2c(O)ccc3ccccc23)cc1
inactive: [1] 12% | [2] 48% | [3] 43.1% | [4] 0.95% | [5] 32% | [6] 63%

CCC(=O)Cc1cnccn1
inactive: [1] -47.1% | [2] -32.5% | [3] -12.3% | [4] -10.1% | [5] -9.15% | [6] -12.4%

CN(C)C1(C(=O)O)c2ccccc2-c2ccccc21
inactive: [1] 9.85% | [2] 10.6% | [3] 21.8% | [4] -3.45% | [5] 16.3% | [6] -3.3%

O=S1(=O)C(Cl)=C(O)c2ccccc21
inactive: [1] 13.4% | [2] 6.5% | [3] -2.05% | [4] -22.6% | [5] -7.7% | [6] 11.4%

Cc1ccc(S(=O)(=O)OC2C3C4CCC5C3SC3C5C4C23)cc1 (stereo unspecified)
inactive: [1] -5.3% | [2] -21.1% | [3] -3.65% | [4] 5.8% | [5] 6.6% | [6] 1.1%

O=C1CS/C1=C/c1ccccc1
inactive: [1] 11.4% | [2] -2.95% | [3] -15.2% | [4] -68.7% | [5] -7.85% | [6] -5.15%

NC(=O)Cc1c(F)c(F)c(F)c(F)c1F
inactive: [1] 9.95% | [2] -20.5% | [3] -0.95% | [4] 8.85% | [5] 28.8% | [6] 5.3%
